This is part of a sample that, as a whole, favours compounds with a hit. Of some 83,000 tested, about 20% had one in any assay.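 How to read the values: 0–100, growth inhibition (40 = 60% inhibited); 0, no net growth; -100 to 0, cell death (-40 = 40% of starting cells died; -100 = all dead).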 Unmarked numbers belong to inactive results. Activity calls are given as the source filed them. How the source made its calls: active means growth percent below 10; inactive means the rest.
Columns and labels:
Experiment in all cases: NCI-60 one-dose screen, 48 h (100 = growth as untreated, 0 = no growth, -100 = all killed)
Details in all cases: 10 µM unless noted
[1] = system: NCI-H23 lung
[2] = system: NCI-H226 lung
[3] = system: NCI-H322M lung
[4] = system: HOP-62 NSCLC
[5] = system: NCI-H460 lung
[6] = system: HOP-92 NSCLC
[7] = system: NCI-H522 lung
[8] = system: A549/ATCC NSCLC
[9] = system: 786-0 renal
[10] = system: COLO 205 colon

| SMILES | growth [1] [%] | growth [2] [%] | growth [3] [%] | growth [4] [%] | growth [5] [%] | growth [6] | growth [7] [%] | growth [8] | growth [9] [%] | growth [10] [%] |
| --- | --- | --- | --- | --- | --- | --- | --- | --- | --- | --- |
| CCOC(=O)c1sc2ncc(-c3ccc(OC)cc3)n2c1C | 85.9 | 84.3 | 97.3 | 91.4 | 103 | 92.6% | 74.7 | 104% | 106 | 105 |
| Cc1ccc(C(=O)N/N=C/c2cccc([N+](=O)[O-])c2)cn1 | 101 | 90 | 97.1 | 98.7 | 106 | 91.4% | 84.8 | 92.1% | 31.4 | 112 |
| c1ccc(OCc2nnc(-c3ccc(Oc4ccccc4)cc3)o2)cc1 | 94.2 | 93.7 | 106 | 86.4 | – | 84.6% | 86.8 | 96% | 99.1 | – |
| COc1cc2cc(Oc3ccc(NC(=O)Nc4cccc(C(F)(F)F)c4)cc3)c(C)nc2cc1OCCN1CCOCC1 | 15.4 | 57 | 80.4 | 50.8 | 16.4 | 33.9% | 29.3 | 15.8% | 67.3 | 35.5 |
| C=C1CC[C@@]2(C#N)[C@H]3[C@H](CC[C@@H]2C)[C@@H](C)C[C@@H](CC(C)(C)C#N)[C@H]13 | 44.1 | 62.7 | 90.2 | 41.9 | 22.8 | -16.9% (active) | 47.7 | 42.9% | 43 | 35.5 |
| COc1cc(/C=C2\C(=O)Nc3ccc(Br)cc32)cc(OC)c1OC | 63.5 | 77.1 | 76.1 | 85.2 | 73.3 | 48.2% | 47 | -4.21% (active) | 84.9 | 70.8 |
| O=C1CSC(c2c(Cl)cccc2Cl)N1c1nc(Cl)cc(=O)[nH]1 (stereo not drawn) | 104 | 99.8 | 177 | 95.8 | 101 | 65% | 75.8 | 103% | 90.7 | 111 |
| COc1cc(CCC[P+](c2ccccc2)(c2ccccc2)c2ccccc2)c(OC)c(OC)c1OC | 77.9 | 88.8 | 83.3 | 82.1 | 82.2 | 61.8% | 71.9 | 78.2% | 75.3 | 105 |
| COc1ccccc1/C=C1\Oc2cc(OCCN3CCC(Cc4ccccc4)CC3)ccc2C1=O | 93.9 | 96.9 | 85.6 | 103 | 93 | 57.8% | 91.7 | 96.2% | 80 | 38.4 |
| CC(=O)N1N=C(c2ccc(Nc3nc(Nc4ccc(F)cc4)nc(Nc4ccc(Cl)cc4)n3)cc2)CC1c1ccc(Cl)cc1 (stereo not drawn) | 84.6 | 83.8 | 85.3 | 84.1 | 107 | 64.1% | 73.2 | 92.5% | 98.2 | 94.3 |
| Cc1nc(/N=C(\N)NC(=O)Nc2cccc(Cl)c2)sc1C | 73.2 | 90.2 | 92 | 71 | 66 | 89.5% | 38.9 | 70.1% | 97.8 | 67.3 |
| CCCCNC(=O)Oc1ccc(/C(=C(\C)c2ccc(Cl)cc2)c2ccc(OCCN3CCCCC3)cc2)cc1 | 78.8 | 99.1 | 94.8 | 78.6 | 85.9 | 64.5% | 85.2 | 63.8% | 63.2 | 69.2 |
| CC1CN(C2CCCCC2)C(=S)N(c2ccccc2)C1=O (stereo not drawn) | 100 | 115 | 107 | 93.7 | 107 | 92.8% | 116 | 102% | 92.2 | 127 |

From PubChem BioAssay (NCI)
